In article PMC8384837, “Expanding the binding specificity for RNA recognition by a PUF domain”:

Columns and labels:
Experiment in all cases: yeast three-hybrid, YBZ-1, SC-Leu-His + 0.5 mM 3-AT, 4 days
Details in all cases: tags: N-Gal4 AD-HA kept; label: inside an RPR1-promoter hybrid RNA with tandem MS2 sites; ssRNA
[1] = target: PUM1 PUF domain R2-LWY (Homo sapiens, UniProt Q14671 828-1176, N899L;Y900W;Q903Y)
Method in brief: (§1)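 The interaction score is the logarithmic change in variant frequency from input to selection. It uses log2, with a pseudocount of 1 for absent variants, and frequencies came from PCR-amplified, Illumina-sequenced repeat regions. The libraries were Pumilio-1 PUF domains randomized at the three base-contacting residues per repeat, co-expressed with matching RNA elements in strain YBZ-1 (LexA–MS2 coat fusion, HIS3 reporter). Plating lasted four days on SC-Leu (input) or SC-Leu-His + 0.5 mM 3-AT (selection).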

[2] = target: PUM1 PUF domain R3-RTR (Homo sapiens, UniProt Q14671 828-1176, C935R;R936T;Q939R)
Method in brief: as §1

[3] = target: PUM1 PUF domain R8-MWR (Homo sapiens, UniProt Q14671 828-1176, N1122M;Y1123W;Q1126R)
Method in brief: as §1

[4] = target: PUM1 PUF domain R3-KHV (Homo sapiens, UniProt Q14671 828-1176, C935K;R936H;Q939V)
Method in brief: as §1

[5] = target: PUM1 PUF domain R3-ARG (Homo sapiens, UniProt Q14671 828-1176, C935A;Q939G)
Method in brief: as §1

[6] = target: PUM1 PUF domain R4-DYV (Homo sapiens, UniProt Q14671 828-1176, N971D;H972Y;Q975V)
Method in brief: as §1

[7] = target: PUM1 PUF domain R4-PFD (Homo sapiens, UniProt Q14671 828-1176, N971P;H972F;Q975D)
Method in brief: as §1

[8] = target: PUM1 PUF domain R4-AMV (Homo sapiens, UniProt Q14671 828-1176, N971A;H972M;Q975V)
Method in brief: as §1

[9] = target: PUM1 PUF domain R1-TVE (Homo sapiens, UniProt Q14671 828-1176, S863T;R864V;Q867E)
Method in brief: as §1

[10] = target: PUM1 PUF domain R5-RFA (Homo sapiens, UniProt Q14671 828-1176, C1007R;R1008F;Q1011A)
Method in brief: as §1

[11] = target: PUM1 PUF domain R8-KYC (Homo sapiens, UniProt Q14671 828-1176, N1122K;Q1126C)
Method in brief: as §1

[12] = target: PUM1 PUF domain R8-PWS (Homo sapiens, UniProt Q14671 828-1176, N1122P;Y1123W;Q1126S)
Method in brief: as §1

[13] = target: PUM1 PUF domain R8-KYQ (Homo sapiens, UniProt Q14671 828-1176, N1122K)
Method in brief: as §1

[14] = target: PUM1 PUF domain R5-RFG (Homo sapiens, UniProt Q14671 828-1176, C1007R;R1008F;Q1011G)
Method in brief: as §1

[15] = target: PUM1 PUF domain R5-HRM (Homo sapiens, UniProt Q14671 828-1176, C1007H;Q1011M)
Method in brief: as §1

[16] = target: PUM1 PUF domain R5-LYM (Homo sapiens, UniProt Q14671 828-1176, C1007L;R1008Y;Q1011M)
Method in brief: as §1

PUM1 PUF domain R4-AMV, sequence (Q14671 828-1176 N971A/H972M/Q975V): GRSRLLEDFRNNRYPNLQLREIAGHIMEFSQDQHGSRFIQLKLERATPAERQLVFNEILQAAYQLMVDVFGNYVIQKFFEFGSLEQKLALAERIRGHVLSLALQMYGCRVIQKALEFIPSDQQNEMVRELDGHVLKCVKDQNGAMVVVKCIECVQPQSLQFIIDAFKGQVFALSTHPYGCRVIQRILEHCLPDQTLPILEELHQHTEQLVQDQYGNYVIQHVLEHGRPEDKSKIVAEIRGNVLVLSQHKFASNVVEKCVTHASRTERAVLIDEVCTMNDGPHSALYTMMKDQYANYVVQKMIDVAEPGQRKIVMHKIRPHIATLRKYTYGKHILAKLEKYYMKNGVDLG
PUM1 PUF domain R3-RTR, sequence (Q14671 828-1176 C935R/R936T/Q939R): as the sequence (Q14671 828-1176 N971A/H972M/Q975V) above, with C108R, R109T, Q112R, A144N, M145H, V148Q counted along it
PUM1 PUF domain R4-PFD, sequence (Q14671 828-1176 N971P/H972F/Q975D): as the sequence (Q14671 828-1176 N971A/H972M/Q975V) above, with A144P, M145F, V148D counted along it
PUM1 PUF domain R4-DYV, sequence (Q14671 828-1176 N971D/H972Y/Q975V): as the sequence (Q14671 828-1176 N971A/H972M/Q975V) above, with A144D, M145Y counted along it
PUM1 PUF domain R8-MWR, sequence (Q14671 828-1176 N1122M/Y1123W/Q1126R): as the sequence (Q14671 828-1176 N971A/H972M/Q975V) above, with A144N, M145H, V148Q, N295M, Y296W, Q299R counted along it
PUM1 PUF domain R3-ARG, sequence (Q14671 828-1176 C935A/Q939G): as the sequence (Q14671 828-1176 N971A/H972M/Q975V) above, with C108A, Q112G, A144N, M145H, V148Q counted along it
PUM1 PUF domain R5-LYM, sequence (Q14671 828-1176 C1007L/R1008Y/Q1011M): as the sequence (Q14671 828-1176 N971A/H972M/Q975V) above, with A144N, M145H, V148Q, C180L, R181Y, Q184M counted along it
PUM1 PUF domain R1-TVE, sequence (Q14671 828-1176 S863T/R864V/Q867E): as the sequence (Q14671 828-1176 N971A/H972M/Q975V) above, with S36T, R37V, Q40E, A144N, M145H, V148Q counted along it
PUM1 PUF domain R3-KHV, sequence (Q14671 828-1176 C935K/R936H/Q939V): as the sequence (Q14671 828-1176 N971A/H972M/Q975V) above, with C108K, R109H, Q112V, A144N, M145H, V148Q counted along it
PUM1 PUF domain R8-KYC, sequence (Q14671 828-1176 N1122K/Q1126C): as the sequence (Q14671 828-1176 N971A/H972M/Q975V) above, with A144N, M145H, V148Q, N295K, Q299C counted along it
PUM1 PUF domain R5-HRM, sequence (Q14671 828-1176 C1007H/Q1011M): as the sequence (Q14671 828-1176 N971A/H972M/Q975V) above, with A144N, M145H, V148Q, C180H, Q184M counted along it
PUM1 PUF domain R5-RFG, sequence (Q14671 828-1176 C1007R/R1008F/Q1011G): as the sequence (Q14671 828-1176 N971A/H972M/Q975V) above, with A144N, M145H, V148Q, C180R, R181F, Q184G counted along it
PUM1 PUF domain R8-PWS, sequence (Q14671 828-1176 N1122P/Y1123W/Q1126S): as the sequence (Q14671 828-1176 N971A/H972M/Q975V) above, with A144N, M145H, V148Q, N295P, Y296W, Q299S counted along it
PUM1 PUF domain R5-RFA, sequence (Q14671 828-1176 C1007R/R1008F/Q1011A): as the sequence (Q14671 828-1176 N971A/H972M/Q975V) above, with A144N, M145H, V148Q, C180R, R181F, Q184A counted along it
PUM1 PUF domain R8-KYQ, sequence (Q14671 828-1176 N1122K): as the sequence (Q14671 828-1176 N971A/H972M/Q975V) above, with A144N, M145H, V148Q, N295K counted along it
PUM1 PUF domain R2-LWY, sequence (Q14671 828-1176 N899L/Y900W/Q903Y): as the sequence (Q14671 828-1176 N971A/H972M/Q975V) above, with N72L, Y73W, Q76Y, A144N, M145H, V148Q counted along it

In the case of “GGCUAGAACUAGUGGAUCCCCCGGCGCCCGGCGGCUCGAGCCCGGGUAAGUGUAAAAAGUCUGCAUGCCGCCGGGCGCCAUGCCUGCAGGUCGACUCUAGAAAACAUG”, the binding signal [1] is reported as 8.01 log2 enrichment (interaction score).
“GGCUAGAACUAGUGGAUCCCCCGGCGCCCGGCGGCUCGAGCCCGGGUAAGUGUAAGUAGUCUGCAUGCCGCCGGGCGCCAUGCCUGCAGGUCGACUCUAGAAAACAUG” was tested, and the binding signal [2] was 1.03 log2 enrichment (interaction score).
For “GGCUAGAACUAGUGGAUCCCCCGGCGCCCGGCGGCUCGAGCCCGGGUAAGGGUAAAUAGUCUGCAUGCCGCCGGGCGCCAUGCCUGCAGGUCGACUCUAGAAAACAUG”, the binding signal [3] was 2.37 log2 enrichment (interaction score).
In the case of “GGCUAGAACUAGUGGAUCCCCCGGCGCCCGGCGGCUCGAGCCCGGGUAAGUGUAAUUAGUCUGCAUGCCGCCGGGCGCCAUGCCUGCAGGUCGACUCUAGAAAACAUG”, the binding signal [4] is reported as 2.96 log2 enrichment (interaction score), the binding signal [5] is reported as 0.5 log2 enrichment (interaction score) and the binding signal [2] is reported as 4.46 log2 enrichment (interaction score).
“GGCUAGAACUAGUGGAUCCCCCGGCGCCCGGCGGCUCGAGCCCGGGUAAGUGUACAUAGUCUGCAUGCCGCCGGGCGCCAUGCCUGCAGGUCGACUCUAGAAAACAUG” was tested, and the binding signal [6] was 6.74 log2 enrichment (interaction score), the binding signal [7] was 1.86 log2 enrichment (interaction score) and the binding signal [8] was 1.83 log2 enrichment (interaction score).
With “GGCUAGAACUAGUGGAUCCCCCGGCGCCCGGCGGCUCGAGCCCGGGUAAGUGUAUAUAGUCUGCAUGCCGCCGGGCGCCAUGCCUGCAGGUCGACUCUAGAAAACAUG” the binding signal [6] was 6.86 log2 enrichment (interaction score), the binding signal [7] was 5.34 log2 enrichment (interaction score) and the binding signal [8] was 1.51 log2 enrichment (interaction score).
With “GGCUAGAACUAGUGGAUCCCCCGGCGCCCGGCGGCUCGAGCCCGGGUAAGUGUAAAUGGUCUGCAUGCCGCCGGGCGCCAUGCCUGCAGGUCGACUCUAGAAAACAUG” the binding signal [9] was 2.57 log2 enrichment (interaction score).
With “GGCUAGAACUAGUGGAUCCCCCGGCGCCCGGCGGCUCGAGCCCGGGUAAGUGUAAAUAGUCUGCAUGCCGCCGGGCGCCAUGCCUGCAGGUCGACUCUAGAAAACAUG” the binding signal [5] was 3.94 log2 enrichment (interaction score), the binding signal [6] was 5.94 log2 enrichment (interaction score) and the binding signal [10] was 2.39 log2 enrichment (interaction score). For the same sequence, the binding signal [11] was 2.79 log2 enrichment (interaction score), the binding signal [7] was 3.55 log2 enrichment (interaction score) and the binding signal [12] was 2.42 log2 enrichment (interaction score). The binding signal [13] was 5.9 log2 enrichment (interaction score), the binding signal [14] was 3.09 log2 enrichment (interaction score) and the binding signal [15] was 1.49 log2 enrichment (interaction score). For the same sequence, the binding signal [3] was 4.37 log2 enrichment (interaction score), the binding signal [16] was 2.36 log2 enrichment (interaction score) and the binding signal [2] was 0.19 log2 enrichment (interaction score). The binding signal [8] was 3.03 log2 enrichment (interaction score).
